Screening results deposited in PubChem by National Center for Advancing Translational Sciences (NCATS).
DT40 TDP1 CPT: qHTS for Inhibitors of human tyrosyl-DNA phosphodiesterase 1 (TDP1): qHTS in cells in presence of CPT. Potency, µM (highest dose often 46.2 µM), hits mostly inhibitors. actives 12% (n = 420,000). chicken DT40 Tdp1-/-;hTDP1 cells + 20 nM CPT, ATP luminescence, 48 h; note: nearly all actives have a fitted effect of over 55% in size
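Chicken DT40 Tdp1-/- cells complemented with human TDP1, 400 cells/well, exposed to compounds plus 20 nM camptothecin for at least 48 h at 37 C; viability read as ATP content by CellTiter-Glo luminescence.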
TDP1 cell noCPT: qHTS for Inhibitors of human tyrosyl-DNA phosphodiesterase 1 (TDP1): qHTS in cells in absence of CPT. DT40 Tdp1-/- hTDP1 cells, no CPT, ATP luminescence, 48 h. Potency, µM (titrated, usually from 46.2 µM), hits mostly inhibitors. actives 15% (n = 420,000); note: nearly all actives have a fitted effect of over 55% in size
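Growth of hTDP1-complemented DT40 Tdp1-knockout cells is measured by ATP luminescence after at least 48 hr compound exposure at 37 °C, with DMSO substituting for the 20 nM CPT used in the parallel screen.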
KB-V1 MDR tox: qHTS assay for MDR1-selective chemotherapeutics: Primary screen using the drug-selected MDR subline cells KB-V1; KB-V1 MDR cells viability, CellTiter-Glo, 72 h; Potency, µM (titrated, usually from 46.1 µM), actives largely listed as cytotoxic; actives 3.4% (n = 400,000); AID 1347076, 2019; note: nearly all actives have a fitted effect of over 60% in size
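KB-V1 MDR subline cells in DMEM (phenol-red free, 10% FBS) exposed to compounds in qHTS concentration series for 72 h at 37 degrees C. Viability read by CellTiter-Glo luminescence; concentration-effect curves fitted after normalization and correction.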
HT1080 IDH1KD tx: qHTS for induction of synthetic lethality in tumor cells producing 2HG: qHTS for the HT-1080-IDH1KD cell line | HT-1080 IDH1 knockdown viability, ATP luminescence, 48 h | Potency, µM (doses to about 46.1 µM), most hits filed as cytotoxic | actives 2% (n = 360,000)
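Luminescent ATP read-out (CellTiter-Glo, 10 min at room temperature) after 48 h compound exposure at 37 °C gave viability of IDH1-knockdown HT-1080 cells. Activity was normalised to DMSO and cell-free wells, then fitted as concentration-response curves.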
KB-3-1 cytotox: qHTS assay for MDR1-selective chemotherapeutics: Primary screen using the parental adenocarcinoma cell KB-3-1; KB-3-1 viability, CellTiter-Glo ATP luminescence, 72 h; Potency, µM (titrated, usually from 46.1 µM), actives largely listed as cytotoxic; actives 1.4% (n = 400,000); AID 1347075, 2019; note: nearly all actives have a fitted effect of over 60% in size
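Multi-concentration cytotoxicity screen in KB-3-1 cells grown in DMEM lacking phenol red with 10% FBS. After 72 h at 37 °C with compound, ATP-dependent luminescence was recorded.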
HT1080-NT tox: qHTS for induction of synthetic lethality in tumor cells producing 2HG: qHTS for the HT-1080-NT fibrosarcoma cell line. HT-1080-NT fibrosarcoma viability, CellTiter-Glo ATP luminescence, 48 h. Potency, µM (titrated, usually from 46.1 µM), actives largely listed as cytotoxic. actives 1.6% (n = 360,000);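 note: NT is the 2HG producing partner of a matched IDH1 knockdown line; nearly all actives have a fitted effect of over 55% in size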
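Luminescent CellTiter-Glo readout after 48 hours of compound exposure at 37 degrees C defined viability of HT-1080-NT cells. Activity was normalized to DMSO wells and cell-free media wells; concentration-response curves were fitted and assigned curve classes.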
Numbers stand for hits; ! = not confirmed by another sample; [ ] = another dose, or the depositor's remark. Sampled rows, rich in hits. Any-hit rate of the full collection: about 19%. Calls come from the whole dose curve; as a rule, active = well fitted curve in the direction sought with a large enough effect; inconclusive = small, poorly fitted or top-dose-only effect, or another doubt; inactive = no such curve, though single readings can be large; an effect the other way counts as inactive or inconclusive.

`O=C1CCN(Cc2nnnn2CC2CCCO2)c2ccccc2N1` (configuration not stated) gave DT40 TDP1 CPT inconclusive, TDP1 cell noCPT inactive, KB-V1 MDR tox inactive, HT1080 IDH1KD tx inactive[9.24 µM], KB-3-1 cytotox inactive and HT1080-NT tox inactive.
`O=C(COC(=O)CNC(=O)C1CCCCC1)NC1CC1` gave DT40 TDP1 CPT inactive, TDP1 cell noCPT inactive, KB-V1 MDR tox inactive and KB-3-1 cytotox inconclusive.
COc1cccc(CNc2nc3cc(-c4cccc(C(F)(F)F)c4)sc3c(=O)n2C)c1OC was read as DT40 TDP1 CPT inconclusive, TDP1 cell noCPT inconclusive, KB-V1 MDR tox inactive, HT1080 IDH1KD tx inactive, KB-3-1 cytotox inactive and HT1080-NT tox inactive.
For O=C(CNS(=O)(=O)c1ccc(Cl)cc1)N1CCN(c2ccc(F)cc2)CC1 the results were DT40 TDP1 CPT inconclusive, TDP1 cell noCPT inconclusive, KB-V1 MDR tox inactive, HT1080 IDH1KD tx inactive, KB-3-1 cytotox inactive and HT1080-NT tox inactive.
Cc1ccc(NC(=O)c2ncn(CCCN[C@H](C)c3cccc4ccccc34)n2)cc1C was read as DT40 TDP1 CPT 16µM, TDP1 cell noCPT 15µM, KB-V1 MDR tox inactive, HT1080 IDH1KD tx inconclusive, KB-3-1 cytotox inactive and HT1080-NT tox inconclusive.
Screening COc1ccc(C(=O)Nc2nc3cc4c(cc3s2)OCCO4)c(OC)c1 returned DT40 TDP1 CPT inconclusive, TDP1 cell noCPT inconclusive, KB-V1 MDR tox inactive, HT1080 IDH1KD tx inactive, KB-3-1 cytotox inactive and HT1080-NT tox inactive.
COc1ccc(OC)c(CCNC(=O)c2cnn(-c3ccccc3Cl)c2C2CCN(C(=O)OC(C)(C)C)CC2)c1 was read as DT40 TDP1 CPT 18.4µM, TDP1 cell noCPT 13µM, KB-V1 MDR tox inactive and KB-3-1 cytotox inactive.
Screening COc1cc(-c2noc(C)c2C#CC2(O)CCCCC2)cc(OC)c1OC returned DT40 TDP1 CPT inconclusive, TDP1 cell noCPT 21µM, KB-V1 MDR tox 15µM!, HT1080 IDH1KD tx inactive, KB-3-1 cytotox inconclusive and HT1080-NT tox inactive.
Screening CC(=O)Nc1ccc(S(=O)(=O)NNC(=O)c2cc3c4ccccc4n(C)c3s2)cc1 returned DT40 TDP1 CPT 5.2µM, TDP1 cell noCPT 5.2µM, KB-V1 MDR tox inactive, HT1080 IDH1KD tx inactive, KB-3-1 cytotox inactive and HT1080-NT tox inactive.
CC1(C(=O)Nc2ccccc2)CCN1C(=O)C1(c2ccccc2)CC1 (configuration not stated) was read as DT40 TDP1 CPT inconclusive, TDP1 cell noCPT inactive, KB-V1 MDR tox inactive, HT1080 IDH1KD tx inactive, KB-3-1 cytotox inactive and HT1080-NT tox inactive.
Screening CN(C)S(=O)(=O)c1ccc(C(=O)Nc2c(C(=O)Nc3ccc(F)cc3)oc3ccccc23)cc1 returned DT40 TDP1 CPT inactive, TDP1 cell noCPT inconclusive, KB-V1 MDR tox inactive and KB-3-1 cytotox inactive.
CN(C)C(=O)c1cccc(-c2csc(N3CCC(C(N)=O)CC3)n2)c1 was read as KB-V1 MDR tox inactive and KB-3-1 cytotox inactive.
For C[C@H]1CN([C@@H](C)CO)C(=O)c2cc(NC(=O)C3CCCCC3)ccc2O[C@H]1CN(C)C(=O)Nc1ccc2c(c1)OCO2 the results were DT40 TDP1 CPT inconclusive, TDP1 cell noCPT inconclusive, KB-V1 MDR tox inactive, HT1080 IDH1KD tx inactive, KB-3-1 cytotox inactive and HT1080-NT tox inactive.
